Records with an inconclusive call do not appear. Entries that show only a call come without a potency. Active and inactive are the calls of the source. Unless noted, calls come from the whole dose curve; as a rule, active = well fitted curve in the direction sought with a large enough effect in the repeat runs; inconclusive = weak or mixed curves; inactive = no such curve, though single readings can be large; an effect the other way counts as inactive or inconclusive.
What was measured:
[1] = qHTS assay to identify small molecule antagonists of the thyroid receptor (TR) signaling pathway - cell viability counter screen (AID 743064); note: nearly all actives have a fitted effect of over 50% in size; note: potency is the fitted concentration of half-maximal effect
Method in brief: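 Counter screen for cytotoxicity: compound plus T3 (1 nM final) on GH3.TRE-Luc cells, 23.5 h at 37 °C, then fluorescence viability readout with CellTiter-Fluor.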

[2] = target: Estrogen receptor (Homo sapiens) (UniProt P03372); assay: qHTS assay to identify small molecule agonists of the estrogen receptor alpha (ER-alpha) signaling pathway (AID 743075; calls by dose curve;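 note: HEK293 GripTite cells with ER-alpha and UAS-driven beta-lactamase reporter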)
[3] = target: Estrogen receptor (Homo sapiens) (UniProt P03372); assay: qHTS assay to identify small molecule agonists of the estrogen receptor alpha (ER-alpha) signaling pathway using the BG1 cell line (AID 743079); conditions: BG1Luc4E2 cells, ERE-luciferase agonist, 22 h; activation: at 70.3 µM (top of the series); note: nearly all actives have a fitted effect of over 20% in size
[4] = qHTS assay to identify small molecule antagonists of the estrogen receptor alpha (ER-alpha) signaling pathway using the BG1 cell line (AID 743080; calls by dose curve;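 note: BG1 cells stimulated with 17beta-estradiol alongside compound; nearly all actives have a fitted effect of over 25% in size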)
Method in brief: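 Luminescence from a 4×ERE-luciferase reporter in BG1-Luc-4E2 cells served as read-out. Cells, pre-cultured 5 days in stripped-serum phenol-red-free medium, were exposed to compound with 17beta-estradiol co-stimulation for 21.5 h at 37 C.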

[5] = qHTS assay to identify small molecule antagonists of the estrogen receptor alpha (ER-alpha) signaling pathway using the BG1 cell line - cell viability counter screen (AID 743081);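 note: compound given together with 17beta-estradiol as the ER stimulus; nearly all actives have a fitted effect of over 45% in size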; note: potency is the fitted concentration of half-maximal effect
[6] = target: Aromatase (Homo sapiens) (UniProt P11511); assay: qHTS assay to identify aromatase inhibitors (AID 743083); note: nearly all actives have a fitted effect of over 55% in size; note: potency is the fitted concentration of half-maximal effect
[7] = qHTS assay to identify aromatase inhibitors - cell viability counter screen (AID 743084);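 note: cells stimulated with testosterone during compound exposure; nearly all actives have a fitted effect of over 55% in size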; note: potency is the fitted concentration of half-maximal effect
[8] = target: Aryl hydrocarbon receptor (Homo sapiens) (UniProt P35869); assay: qHTS assay to identify small molecule that activate the aryl hydrocarbon receptor (AhR) signaling pathway (AID 743085); note: nearly all actives have a fitted effect of over 15% in size; note: potency is the fitted concentration of half-maximal effect;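 for activation: HG2L7.5c1 human HepG2 liver cells with stably integrated DRE-driven firefly reporter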
Method in brief: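 Measured in HG2L7.5c1 cells: CellTiter-Fluor signal (30 min incubation, 37C) for viability, then luciferase luminescence (30 min, room temperature). Compound contact time was 24 h at 37C, following a 5 h pre-incubation.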

[9] = qHTS assay to identify small molecule that activate the aryl hydrocarbon receptor (AhR) signaling pathway - cell viability counter screen (AID 743086); note: nearly all actives have a fitted effect of over 45% in size; note: potency is the fitted concentration of half-maximal effect
Method in brief: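 HepG2-AhR-luc (HG2L7.5c1) cells, 4000/well, treated 24 h at 37 C with compound; viability measured as CellTiter-Fluor fluorescence after 30 min in the same wells as the luciferase read.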

[10] = target: Peroxisome proliferator-activated receptor gamma (Homo sapiens) (UniProt P37231); assay: qHTS assay to identify small molecule agonists of the peroxisome proliferator-activated receptor gamma (PPARg) signaling pathway (AID 743094; active = well fitted activation curve with a large enough effect in the signal ratio in the repeat runs, not every such curve was filed as active; the % refers to the signal ratio)
Method in brief: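 Cell-based bla reporter, HEK293H background, PPARg-driven UAS. Pre-incubation 5 h, 37C, 5% CO2. Compound 17 h, 37C. Substrate 1 h RT; fluorescence.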

[11] = target: Peroxisome proliferator-activated receptor gamma (Homo sapiens) (UniProt P37231); assay: qHTS assay to identify small molecule antagonists of the peroxisome proliferator-activated receptor gamma (PPARg) signaling pathway (AID 743191; calls by dose curve; note: nearly all actives have a fitted effect of over 30% in size)
Method in brief: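 GeneBLAzer PPARg UAS-bla HEK293H cells, 5 h post-plating, exposed to compounds 17 h at 37C. LiveBLAzer B/G FRET substrate added for 1 h at room temperature; beta-lactamase reporter read by fluorescence intensity.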

[12] = qHTS assay to identify small molecule antagonists of the peroxisome proliferator-activated receptor gamma (PPARg) signaling pathway - cell viability counter screen (AID 743194); note: nearly all actives have a fitted effect of over 55% in size
Method in brief: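 Cytotoxicity counter screen in PPARg-bla HEK293H cells, same wells as reporter assay. Compounds plus 50 nM rosiglitazone (final) for 17 h at 37 C, then viability read by CellTiter-Glo luminescence.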

[13] = qHTS assay for small molecule agonists of the antioxidant response element (ARE) signaling pathway (AID 743202; active = well fitted activation curve with a large enough effect in the signal ratio in the repeat runs, not every such curve was filed as active; the % refers to the signal ratio)
Method in brief: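 HepG2 ARE-bla reporter line, 2,000 cells/well; 5 h preincubation 37 C/5% CO2; compound (DMSO) 16 h 37 C; B/G FRET substrate 2 h RT; fluorescence intensity.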

[14] = qHTS assay for small molecule agonists of the antioxidant response element (ARE) signaling pathway - cell viability counter screen (AID 743203; calls by dose curve; note: nearly all actives have a fitted effect of over 55% in size; note: potency is the fitted concentration of half-maximal effect)
Method in brief: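 Measured in the same wells as the beta-lactamase ARE reporter, this read-out is CellTiter-Glo luminescence from HepG2 ARE-bla cells given compounds for 16 hrs.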

[15] = qHTS assay for small molecule activators of the heat shock response signaling pathway - cell viability counter screen (AID 743209); note: nearly all actives have a fitted effect of over 50% in size
Method in brief: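 Same-well multiplex: after 2.5 h room-temperature incubation with LiveBLAzer B/G substrate and fluorescence reading, CellTiter-Glo reagent was added to HSE-bla HeLa cells that had received compound for 5 h at 37 C; luminescence read after 30 min.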

[16] = test system: thyroid hormone receptor (rat, GH3 cells); assay: qHTS assay to identify small molecule agonists of the thyroid receptor (TR) signaling pathway (AID 743066; calls by dose curve)
[17] = qHTS assay to identify small molecule antagonists of the estrogen receptor alpha (ER-alpha) signaling pathway - cell viability counter screen (AID 743074; calls by dose curve;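 note: HEK293 cells carrying ER-alpha-UAS-bla reporter stimulated with 17beta-estradiol; nearly all actives have a fitted effect of over 45% in size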; note: potency is the fitted concentration of half-maximal effect)
[18] = qHTS assay for small molecule activators of the heat shock response signaling pathway (AID 743210; active = well fitted activation curve with a large enough effect in the signal ratio in the repeat runs, with a control signal flat, not every such curve was filed as active; the % refers to the signal ratio;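 note: HeLa cells with beta-lactamase reporter driven by heat shock elements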)
Method in brief: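 Beta-lactamase reporter read-out: FRET substrate fluorescence after 2.5 h at RT, following 5 h compound treatment at 37 C of HeLa cells carrying HSE-driven bla reporter; quantitative HTS format.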

[19] = qHTS assay to identify small molecule antagonists of the thyroid receptor (TR) signaling pathway (AID 743065); note: nearly all actives have a fitted effect of over 55% in size; note: potency is the fitted concentration of half-maximal effect
Method in brief: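 GH3.TRE-Luc rat pituitary cells (two TREs driving luciferase) were dosed with compound, then stimulated with 1 nM T3 (final) for 23.5 h at 37 C. ONE-Glo luminescence was the read-out, with CellTiter-Fluor fluorescence as the cytotoxicity counter-screen.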

[20] = target: Estrogen receptor (Homo sapiens) (UniProt P03372); assay: qHTS assay to identify small molecule antagonists of the estrogen receptor alpha (ER-alpha) signaling pathway (AID 743069; active = well fitted curve in the direction sought with a large enough effect in the signal ratio in the repeat runs, not every such curve was filed as active; the % refers to the signal ratio)
Method in brief: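 Beta-lactamase FRET fluorescence is read after 2 hr at room temperature with LiveBLAzer B/G substrate. Before that, ER-alpha-bla HEK293 cells sit 4 hr after plating, then receive compound plus 17beta-estradiol and incubate 18 hr at 37C.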

Chain of Estrogen receptor (Homo sapiens) (P03372 whole entry, looked up): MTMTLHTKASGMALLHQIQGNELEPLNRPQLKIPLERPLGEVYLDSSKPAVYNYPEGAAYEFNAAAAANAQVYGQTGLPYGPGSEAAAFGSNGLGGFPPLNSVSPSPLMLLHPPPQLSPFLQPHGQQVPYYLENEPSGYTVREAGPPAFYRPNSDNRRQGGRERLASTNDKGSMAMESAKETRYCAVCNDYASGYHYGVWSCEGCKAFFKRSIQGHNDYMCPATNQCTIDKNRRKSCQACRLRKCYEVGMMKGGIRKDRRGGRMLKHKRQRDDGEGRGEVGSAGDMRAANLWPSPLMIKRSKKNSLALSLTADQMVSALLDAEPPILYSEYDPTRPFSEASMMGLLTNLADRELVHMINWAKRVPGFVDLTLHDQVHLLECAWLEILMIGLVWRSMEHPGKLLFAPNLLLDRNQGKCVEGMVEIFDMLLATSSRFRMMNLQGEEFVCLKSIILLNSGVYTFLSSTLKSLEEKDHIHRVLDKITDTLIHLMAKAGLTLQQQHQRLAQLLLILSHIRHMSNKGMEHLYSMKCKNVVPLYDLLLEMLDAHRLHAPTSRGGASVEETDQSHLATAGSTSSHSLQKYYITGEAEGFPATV
Chain of Peroxisome proliferator-activated receptor gamma (Homo sapiens) (P37231 whole entry, looked up): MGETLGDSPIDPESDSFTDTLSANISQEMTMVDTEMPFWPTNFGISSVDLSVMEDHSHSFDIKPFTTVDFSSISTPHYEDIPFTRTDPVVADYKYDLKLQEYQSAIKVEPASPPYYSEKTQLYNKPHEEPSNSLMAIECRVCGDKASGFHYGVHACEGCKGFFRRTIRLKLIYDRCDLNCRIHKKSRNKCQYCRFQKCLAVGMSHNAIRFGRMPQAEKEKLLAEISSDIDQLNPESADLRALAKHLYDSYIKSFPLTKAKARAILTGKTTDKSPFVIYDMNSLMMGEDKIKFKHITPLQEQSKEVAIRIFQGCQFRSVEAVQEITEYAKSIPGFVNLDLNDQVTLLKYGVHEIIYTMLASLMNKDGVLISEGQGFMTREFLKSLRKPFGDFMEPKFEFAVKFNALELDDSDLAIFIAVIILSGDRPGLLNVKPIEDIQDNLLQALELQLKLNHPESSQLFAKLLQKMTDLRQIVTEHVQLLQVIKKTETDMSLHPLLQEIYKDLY
Chain of Aromatase (Homo sapiens) (P11511 whole entry, looked up): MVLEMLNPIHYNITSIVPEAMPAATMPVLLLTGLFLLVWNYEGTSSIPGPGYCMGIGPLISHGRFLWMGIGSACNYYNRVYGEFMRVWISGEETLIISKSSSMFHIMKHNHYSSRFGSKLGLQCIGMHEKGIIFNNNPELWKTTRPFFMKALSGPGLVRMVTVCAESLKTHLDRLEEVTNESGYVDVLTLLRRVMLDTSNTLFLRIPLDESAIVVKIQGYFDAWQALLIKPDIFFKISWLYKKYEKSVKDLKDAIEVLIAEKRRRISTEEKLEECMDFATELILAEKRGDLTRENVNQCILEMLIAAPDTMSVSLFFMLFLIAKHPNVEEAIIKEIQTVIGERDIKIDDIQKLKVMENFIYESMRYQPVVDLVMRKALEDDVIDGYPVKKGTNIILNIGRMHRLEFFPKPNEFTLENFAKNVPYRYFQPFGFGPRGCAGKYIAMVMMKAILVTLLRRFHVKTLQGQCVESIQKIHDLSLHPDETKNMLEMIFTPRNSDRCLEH
Chain of Aryl hydrocarbon receptor (Homo sapiens) (P35869 whole entry, looked up): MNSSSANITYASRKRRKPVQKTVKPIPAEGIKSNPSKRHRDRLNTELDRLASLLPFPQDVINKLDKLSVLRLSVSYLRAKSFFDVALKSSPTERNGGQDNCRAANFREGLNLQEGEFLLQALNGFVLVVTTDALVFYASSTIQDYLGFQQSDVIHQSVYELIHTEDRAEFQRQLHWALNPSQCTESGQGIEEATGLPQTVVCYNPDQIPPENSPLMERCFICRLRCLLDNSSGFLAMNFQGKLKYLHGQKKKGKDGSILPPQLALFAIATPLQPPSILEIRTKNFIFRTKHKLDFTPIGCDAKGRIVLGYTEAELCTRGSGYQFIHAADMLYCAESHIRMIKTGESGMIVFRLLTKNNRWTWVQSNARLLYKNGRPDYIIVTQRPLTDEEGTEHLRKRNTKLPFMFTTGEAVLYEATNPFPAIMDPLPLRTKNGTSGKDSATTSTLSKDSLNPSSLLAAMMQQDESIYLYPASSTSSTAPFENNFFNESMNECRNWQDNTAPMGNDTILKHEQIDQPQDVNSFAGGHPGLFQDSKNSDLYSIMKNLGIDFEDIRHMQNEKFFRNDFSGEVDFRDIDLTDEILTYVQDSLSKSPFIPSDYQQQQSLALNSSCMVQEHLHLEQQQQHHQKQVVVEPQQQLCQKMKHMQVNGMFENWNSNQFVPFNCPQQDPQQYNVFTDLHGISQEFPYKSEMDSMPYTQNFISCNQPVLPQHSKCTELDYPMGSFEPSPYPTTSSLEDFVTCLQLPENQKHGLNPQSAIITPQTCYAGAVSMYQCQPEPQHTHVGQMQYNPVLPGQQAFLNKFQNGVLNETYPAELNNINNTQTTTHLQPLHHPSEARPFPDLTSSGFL

Row | SMILES | Potency [1] | Potency [2] | Potency [3] | Potency [4] | Potency [5] | Potency [6] | Potency [7] | Potency [8] | Potency [9] | Potency [10] | Potency [11] | Potency [12] | Potency [13] | Potency [14] | Potency [15] | outcome [16] | Potency [17] | Potency [18] | Potency [19] | Potency [20]
1 | Cc1ccc(S)cc1 | inactive | inactive | inactive | inactive | inactive | inactive | inactive | inactive | inactive | inactive | inactive | inactive | inactive | inactive | inactive | – | – | – | – | –
2 | NC(=O)Nc1ccc(Cl)c(Cl)c1 | inactive | – | – | – | inactive | inactive | inactive | – | inactive | inactive | – | – | – | – | inactive | inactive | inactive | inactive | – | –
3 | O=C(N/N=C/c1ccc([N+](=O)[O-])o1)c1ccc(O)cc1 | inactive | inactive | – | – | – | 10.1 µM (active) | – | inactive | 11.4 µM (active) | inactive | – | – | – | 23.7 µM (active) | inactive | inactive | inactive | inactive | – | –
4 | CCCOC(=O)c1ccc(N)cc1 | – | inactive | – | – | inactive | inactive | inactive | – | inactive | inactive | – | inactive | – | inactive | inactive | inactive | inactive | inactive | inactive | –
5 | CCC(C)(C)C1CCC(O)CC1 (stereo not given) | – | inactive | – | inactive | inactive | inactive | inactive | inactive | inactive | inactive | – | inactive | inactive | inactive | inactive | inactive | inactive | inactive | inactive | inactive
6 | CC(C)C(=O)O | – | inactive | – | inactive | inactive | inactive | – | inactive | inactive | inactive | inactive | inactive | inactive | inactive | inactive | inactive | inactive | inactive | inactive | inactive
7 | CCCCCCCCCCCC[N+](C)(C)CCCS(=O)(=O)[O-] | – | inactive | inactive | inactive | inactive | inactive | inactive | inactive | inactive | inactive | inactive | inactive | inactive | inactive | inactive | inactive | 49.6 µM (active) | inactive | 24.6 µM (active) | inactive
8 | CCCCCCCC/C=C\CCCCCCCC(=O)OC | – | – | – | – | inactive | inactive | inactive | inactive | inactive | inactive | inactive | inactive | inactive | inactive | inactive | inactive | inactive | inactive | inactive | –
9 | CCOC(=O)c1ccccc1OC | – | – | – | – | inactive | inactive | inactive | inactive | inactive | inactive | inactive | inactive | inactive | inactive | inactive | inactive | inactive | inactive | inactive | –
10 | C(=C\c1ccccc1)/CN1CCN(C(c2ccccc2)c2ccccc2)CC1 | 12.7 µM (active) | – | – | – | inactive | inactive | inactive | inactive | inactive | – | – | – | – | inactive | inactive | – | inactive | – | – | –
11 | COc1ccccc1N=Nc1c(S(=O)(=O)O)cc2cc(S(=O)(=O)O)cc(NC(C)=O)c2c1O | 32.3 µM (active) | – | – | – | 28.8 µM (active) | – | 20.4 µM (active) | – | 22.9 µM (active) | inactive | inactive | inactive | inactive | inactive | inactive | inactive | inactive | inactive | – | –
12 | CCCCC(=O)O[C@]1(C(=O)CO)[C@@H](C)C[C@H]2[C@@H]3CCC4=CC(=O)C=C[C@]4(C)[C@@]3(F)[C@@H](O)C[C@@]21C | – | inactive | – | – | inactive | inactive | inactive | – | inactive | inactive | inactive | inactive | – | inactive | – | inactive | inactive | inactive | 61.1 µM (active) | –
13 | CC(C)(C)C(=O)C(Oc1ccc(Cl)cc1)n1ccnc1 (stereo not given) | – | inactive | inactive | inactive | inactive | 11.9 µM (active) | inactive | 23.7 µM (active) | inactive | – | – | inactive | inactive | inactive | inactive | inactive | inactive | – | inactive | inactive
14 | C=C(C)C(=O)OCCOC(=O)CC(C)=O | – | – | – | – | inactive | inactive | inactive | inactive | inactive | inactive | inactive | – | inactive | inactive | inactive | inactive | inactive | inactive | inactive | –
15 | CCOC(=O)OCC | – | inactive | inactive | inactive | inactive | inactive | inactive | inactive | inactive | inactive | inactive | – | inactive | inactive | inactive | inactive | inactive | inactive | inactive | inactive
16 | CCCCC/C(=C\c1ccccc1)CO | 48 µM (active) | – | – | – | inactive | 30.3 µM (active) | – | – | inactive | inactive | – | – | inactive | inactive | – | inactive | inactive | inactive | – | –
